In PubChem BioAssay (Tox21):
“And” between values parts separate entries of the source, which are not always exact repeats. Equal values may be shown once. Records with an inconclusive call do not appear. Some compounds were tested as several samples or in several runs, with calls that do not always agree. The source made the active and inactive calls. Unless noted, calls follow the shape of the dose curve; as a rule, active = well fitted curve in the direction sought with a large enough effect in the repeat runs; inconclusive = weak or mixed curves; inactive = no such curve, though single readings can be large; an effect the other way counts as inactive or inconclusive.

Assays:
[1] = qHTS assay to identify small molecule agonists of the peroxisome proliferator-activated receptor delta (PPARd) signaling pathway - cell viability counter screen (AID 743211); also: nearly all actives have a fitted effect of over 55% in size; also: potency is read from the fitted curve at half-maximal effect
Procedure, shortened: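 PPARd-bla HEK293H cells (3000/well) were pre-incubated 5 h at 37 C, then exposed to compound for 17 h at 37 C. After 2 h with LiveBLAzer substrate, CellTiter-Glo was added to the same wells; luminescence read after 30 min at room temperature.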

[2] = biological target: Peroxisome proliferator-activated receptor delta (Homo sapiens) (UniProt Q03181); assay: qHTS assay to identify small molecule agonists of the peroxisome proliferator-activated receptor delta (PPARd) signaling pathway (AID 743212; calls by dose curve; also: potency is read from the fitted curve at half-maximal effect)
Peroxisome proliferator-activated receptor delta (Homo sapiens), sequence (Q03181 whole entry, looked up): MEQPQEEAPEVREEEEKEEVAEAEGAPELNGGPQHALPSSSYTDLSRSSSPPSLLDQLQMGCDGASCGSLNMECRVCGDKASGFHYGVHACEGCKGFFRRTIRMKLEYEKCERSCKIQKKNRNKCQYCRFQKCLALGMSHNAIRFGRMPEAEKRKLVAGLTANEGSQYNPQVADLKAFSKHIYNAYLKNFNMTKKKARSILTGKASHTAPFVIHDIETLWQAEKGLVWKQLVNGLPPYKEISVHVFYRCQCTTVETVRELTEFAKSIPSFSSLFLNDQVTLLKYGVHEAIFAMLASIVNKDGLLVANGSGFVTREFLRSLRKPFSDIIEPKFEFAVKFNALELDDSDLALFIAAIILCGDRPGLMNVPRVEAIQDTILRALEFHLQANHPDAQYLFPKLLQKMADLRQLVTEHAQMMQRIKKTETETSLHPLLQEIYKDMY
Procedure, shortened: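 Read-out: beta-lactamase FRET fluorescence after 2 h room-temperature incubation with LiveBLAzer B/G substrate. Cells were HEK293H carrying a UAS-bla reporter for PPARd, treated at 37 C with DMSO-dissolved compounds.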

[3] = qHTS assay to identify small molecule antagonists of the peroxisome proliferator-activated receptor delta (PPARd) signaling pathway - cell viability counter screen (AID 743213); also: nearly all actives have a fitted effect of over 50% in size; also: potency is read from the fitted curve at half-maximal effect
Procedure, shortened: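 HEK293H PPARd UAS-bla cells, 5 h pre-incubation, compound + L165041 300 nM final, 17 h 37 C; B/G FRET substrate 2 h RT; then CellTiter-Glo 30 min RT, luminescence.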

[4] = biological target: Peroxisome proliferator-activated receptor delta (Homo sapiens) (UniProt Q03181); assay: qHTS assay to identify small molecule antagonists of the peroxisome proliferator-activated receptor delta (PPARd) signaling pathway (AID 743215; active = well fitted inhibition curve with a large enough effect in the signal ratio in the repeat runs, not every such curve was filed as active; the % refers to the signal ratio;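 also: cells stimulated with agonist L165041 at 300 nM final during compound exposure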; also: potency is read from the fitted curve at half-maximal effect)
Procedure, shortened: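 Here, a reporter line (HEK293H, beta-lactamase under a UAS) measures PPARd signaling. Compounds are tested against agonist L165041 at 300 nM final concentration over 17 h at 37 C, with fluorescence read after substrate.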

[5] = qHTS assay to identify small molecule agonists of the farnesoid-X-receptor (FXR) signaling pathway - cell viability counter screen (AID 743218); also: nearly all actives have a fitted effect of over 45% in size; also: potency is read from the fitted curve at half-maximal effect
Procedure, shortened: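 Quantitative HTS counter screen measuring ATP-based viability via CellTiter-Glo luminescence in HEK 293T cells carrying a UAS-driven beta-lactamase reporter, after 16 h compound exposure at 37 C.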

[6] = qHTS assay to identify small molecule antagonists of the farnesoid-X-receptor (FXR) signaling pathway - cell viability counter screen (AID 743221; active = well fitted cell-killing curve with a large enough effect in the repeat runs, not every such curve was filed as active; also: nearly all actives have a fitted effect of over 50% in size; also: potency is read from the fitted curve at half-maximal effect)
Procedure, shortened: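 GeneBLAzer FXR-UAS-bla HEK 293T cells, compound plus chenodeoxycholic acid (50 uM final), 16 h at 37 C. CellTiter-Glo added to the same wells after the beta-lactamase read; luminescence read after 30 min at room temperature as viability.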

[7] = biological target: Vitamin D3 receptor (Homo sapiens) (UniProt P11473); assay: qHTS assay to identify small molecule agonists of the vitamin D receptor (VDR) signaling pathway (AID 743222; calls by dose curve)
Vitamin D3 receptor (Homo sapiens), sequence (P11473 whole entry, looked up): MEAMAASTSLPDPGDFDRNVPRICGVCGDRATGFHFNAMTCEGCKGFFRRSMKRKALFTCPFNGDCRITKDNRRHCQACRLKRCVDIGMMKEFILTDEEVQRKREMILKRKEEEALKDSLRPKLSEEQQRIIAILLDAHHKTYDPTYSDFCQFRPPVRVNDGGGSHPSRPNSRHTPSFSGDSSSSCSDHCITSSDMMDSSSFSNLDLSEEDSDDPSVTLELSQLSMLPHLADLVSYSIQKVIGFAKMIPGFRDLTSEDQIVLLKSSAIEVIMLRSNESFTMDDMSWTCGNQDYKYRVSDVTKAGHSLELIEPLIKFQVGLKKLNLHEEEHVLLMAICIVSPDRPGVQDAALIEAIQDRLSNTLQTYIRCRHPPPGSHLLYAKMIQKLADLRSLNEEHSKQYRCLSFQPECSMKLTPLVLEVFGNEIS
Procedure, shortened: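 Tox21 cell reporter format: VDR-bla line, 16 h compound exposure in 5% CO2 at 37C, then fluorescence intensity after 2 h with LiveBLAzer B/G FRET substrate.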

[8] = biological target: Vitamin D3 receptor (Homo sapiens) (UniProt P11473); assay: qHTS assay to identify small molecule antagonists of the vitamin D receptor (VDR) signaling pathway (AID 743223; active = well fitted inhibition curve with a large enough effect in the signal ratio in the repeat runs, not every such curve was filed as active; the % refers to the signal ratio)
Procedure, shortened: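 VDR-bla cells were treated with compound plus 3 nM final 1alpha,25-dihydroxyvitamin D3 for 16 h at 37C. Beta-lactamase reporter read by B/G FRET substrate fluorescence after 2 h at room temperature. qHTS format.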

[9] = biological target: Bile acid receptor (Homo sapiens) (UniProt Q96RI1); assay: qHTS assay to identify small molecule antagonists of the farnesoid-X-receptor (FXR) signaling pathway (AID 743217; active = well fitted inhibition curve with a large enough effect in the signal ratio in the repeat runs, not every such curve was filed as active; the % refers to the signal ratio; also: potency is read from the fitted curve at half-maximal effect)
Bile acid receptor (Homo sapiens), sequence (Q96RI1 whole entry, looked up): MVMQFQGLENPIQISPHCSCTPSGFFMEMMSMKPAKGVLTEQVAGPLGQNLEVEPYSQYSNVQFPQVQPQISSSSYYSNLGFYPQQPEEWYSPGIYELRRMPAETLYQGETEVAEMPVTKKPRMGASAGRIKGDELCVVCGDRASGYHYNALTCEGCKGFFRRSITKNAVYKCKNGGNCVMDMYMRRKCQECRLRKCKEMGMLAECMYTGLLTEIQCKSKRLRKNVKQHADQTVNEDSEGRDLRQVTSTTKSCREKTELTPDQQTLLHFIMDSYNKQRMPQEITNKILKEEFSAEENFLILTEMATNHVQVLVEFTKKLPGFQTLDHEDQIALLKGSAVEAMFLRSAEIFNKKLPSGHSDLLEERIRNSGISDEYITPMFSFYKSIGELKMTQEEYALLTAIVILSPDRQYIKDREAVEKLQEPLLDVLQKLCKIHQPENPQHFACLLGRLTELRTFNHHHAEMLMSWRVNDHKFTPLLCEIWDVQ
Procedure, shortened: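 Test compounds are pin-transferred onto FXR-bla HEK 293T cells, then chenodeoxycholic acid is added at 50 uM final. After 16 h at 37 °C, LiveBLAzer B/G substrate is applied for 2 h at room temperature and fluorescence read.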

[10] = biological target: Bile acid receptor (Homo sapiens) (UniProt Q96RI1); assay: qHTS assay to identify small molecule agonists of the farnesoid-X-receptor (FXR) signaling pathway (AID 743220; active = well fitted activation curve with a large enough effect in the signal ratio in the repeat runs, not every such curve was filed as active; the % refers to the signal ratio)
Procedure, shortened: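 FXR-UAS-bla HEK 293T cells carrying a UAS-driven beta-lactamase reporter were plated for 5 h at 37C/5% CO2, then exposed to DMSO-dissolved Tox21 10K compounds for 16 h at 37C. A LiveBLAzer B/G FRET substrate was loaded for 2 h at room temperature before fluorescence reading.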

Measured: Potency

COC(=O)c1sccc1S(=O)(=O)NC(=O)Nc1nc(C)nc(OC)n1
not listed: [9] | [10]
inactive: all other assays above

C=CCc1ccc(OC)cc1
inactive: [1] | [2] | [3] | [5] | [6]

O=Cc1ccco1
not listed: [9] | [10]
inactive: all other assays above

Cc1ccccc1[N+](=O)[O-]
not listed: [4] | [9] | [10]
inactive: all other assays above

O=C(NC(=O)c1c(F)cccc1F)Nc1ccc(Cl)cc1
not listed: [4]
inactive: all other assays above

Oc1cc(Cl)ccc1Cl
not listed: [9] | [10]
inactive: all other assays above

COc1ccc(C=O)cc1
not listed: [9] | [10]
inactive: all other assays above

C=C(C)[C@H]1Cc2c(ccc3c2O[C@@H]2COc4cc(OC)c(OC)cc4[C@@H]2C3=O)O1
inactive: [1] | [2] | [5] | [10] | [6]
4.9 µM (active) and inactive: [4]
active: [9] 0.75 µM

O=C(O)C(F)(F)C(F)(F)C(F)(F)C(F)(F)C(F)(F)C(F)(F)C(F)(F)F
active: [2] 19.4 µM
not listed: [4] | [9] | [10]
inactive: all other assays above

CCCCC(CC)COC(=O)c1ccc(C(=O)OCC(CC)CCCC)c(C(=O)OCC(CC)CCCC)c1 (stereo unspecified)
not listed: [9] | [10]
inactive: all other assays above

CCCCCCCCC(=O)NCc1ccc(O)c(OC)c1
not listed: [9] | [10]
inactive: all other assays above

CCc1cccc(CC)c1N(COC)C(=O)CCl
not listed: [4]
inactive: all other assays above

O=S(=O)(Oc1ccc(Cl)cc1)c1ccc(Cl)cc1
not listed: [9] | [10]
inactive: all other assays above

C=CC(=O)OCCO
not listed: [9] | [10]
inactive: all other assays above

COc1ccc(C(CN(C)C)C2(O)CCCCC2)cc1 (stereo unspecified)
not listed: [9] | [10]
inactive: all other assays above

CCCCN(CC)c1c([N+](=O)[O-])cc(C(F)(F)F)cc1[N+](=O)[O-]
not listed: [9] | [10]
inactive: all other assays above

Cc1ccc(OP(=O)(Oc2ccc(C)cc2)Oc2ccc(C)cc2)cc1
not listed: [9] | [10]
inactive: all other assays above

O=C(CCl)c1ccccc1
not listed: [9] | [10]
inactive: all other assays above

N#Cc1cc(Br)c(O)c(Br)c1
inactive: [1] | [2] | [4] | [9] | [10] | [6]

O=[N+]([O-])c1c(Cl)c(Cl)c(Cl)c(Cl)c1Cl
not listed: [9] | [10]
inactive: all other assays above

O=C(Nc1ccc(Br)cc1)c1cc(Br)cc(Br)c1O
inactive: [2] | [7] | [8]
active: [1] 6.14 µM and 2.45 µM and 8.41 µM | [3] 1.55 µM | [4] 6.89 µM | [5] 3.45 µM and 1.55 µM and 7.5 µM | [6] 9.74 µM and 2.45 µM and 13.3 µM

Nc1ccc(-c2ccccc2)cc1
not listed: [9] | [10]
inactive: all other assays above

CC(C)c1ccc(CO)cc1
not listed: [4]
inactive: all other assays above

CCOc1cc(C=O)ccc1O
not listed: [9] | [10]
inactive: all other assays above

CCCCCCCCCCCOC(=O)c1ccccc1C(=O)OCCCCCCCCCCC
not listed: [9] | [10]
inactive: all other assays above

Nn1cnnc1
not listed: [9] | [10]
inactive: all other assays above

C=CCc1ccc2c(c1)OCO2
inactive: [1] | [3] | [5] | [6] | [7] | [8]

CCC(C)(c1ccc(O)cc1)c1ccc(O)cc1
inactive: [3] | [9] | [5] | [10] | [6]
54.9 µM (active) and inactive: [1]

CCOCN(C(=O)CCl)c1c(C)cccc1CC
inactive: [3] | [6] | [7] | [8]
active: [1] 41.2 µM

Nc1ccncc1
not listed: [3] | [9] | [10]
inactive: all other assays above

Cc1cccc(N)c1N
inactive: [1] | [9] | [5] | [10] | [6] | [7]

CCOC(=O)C(C)OC(=O)c1cc(Oc2ccc(C(F)(F)F)cc2Cl)ccc1[N+](=O)[O-] (stereo unspecified)
inactive: [2] | [3] | [4] | [6]

Oc1c(Cl)c(Cl)c(Cl)c(Cl)c1Cl
inactive: [1] | [10] | [6] | [7] | [8]

CC1(C)C(C=C(Cl)Cl)C1C(=O)OC(C#N)c1cccc(Oc2ccccc2)c1 (stereo unspecified)
inactive: [1] | [3] | [5] | [6] | [7] | [8]

CCCCOCCOP(=O)(OCCOCCCC)OCCOCCCC
not listed: [1] | [9] | [10]
inactive: all other assays above

CCC(C)c1ccc(O)cc1 (stereo unspecified)
inactive: [1] | [3] | [9] | [5] | [10] | [6]

S=C1NCCN1
inactive: [1] | [3] | [5] | [6] | [7] | [8]

c1ccc(-c2cccc(-c3ccccc3)c2)cc1
inactive: [1] | [3] | [9] | [5] | [10] | [6]

CNC(=O)Oc1cccc2c1OC(C)(C)O2
not listed: [2] | [8]
inactive: all other assays above

O=C1C=CC(=O)C=C1
inactive: [1] | [3] | [6]

C[C@]12CCC(=O)C[C@@H]1CC[C@@H]1[C@@H]2CC[C@]2(C)[C@@H](O)CC[C@@H]12
inactive: [1] | [5]

O=c1oc2ccccc2c(O)c1C(CC(O)c1ccc(-c2ccc(Br)cc2)cc1)c1ccccc1 (stereo unspecified)
inactive: [1] | [3] | [9] | [5] | [6]

c1ccc(N=Nc2ccccc2)cc1
inactive: [1] | [3] | [5] | [6] | [7] | [8]

CCC(C)c1cc([N+](=O)[O-])cc([N+](=O)[O-])c1O (stereo unspecified)
not listed: [2]
inactive: all other assays above

Cc1cc(C)cc(C)c1
inactive: [1] | [3] | [5] | [6] | [7] | [8]

CCOC(=S)S
active: [3] 29.3 µM
inactive: [9] | [5] | [6]

NNC(=S)NN
not listed: [1] | [9] | [10]
inactive: all other assays above

NNC(N)=S
8.07 µM (active) and inactive: [3]
active: [4] 43.6 µM
not listed: [1]
inactive: all other assays above

CC(C)(c1cc(Cl)c(O)c(Cl)c1)c1cc(Cl)c(O)c(Cl)c1
not listed: [1] | [9] | [10]
inactive: all other assays above

CCN(CC)C(=O)SCc1ccc(Cl)cc1
not listed: [2] | [4] | [5]
inactive: all other assays above

Cc1ccc(N)c(N)c1
inactive: [1] | [3] | [5] | [6] | [7] | [8]

CCCCN(CCCC)N=O
inactive: [1] | [3] | [9] | [5] | [10] | [6]

CCCCNC(=O)n1c(NC(=O)OC)nc2ccccc21
inactive: [1] | [3] | [5] | [10] | [6] | [7]

CC(C)Oc1cc(-n2nc(C(C)(C)C)oc2=O)c(Cl)cc1Cl
inactive and 27.5 µM (active): [3]
inactive and 49 µM (active): [6]
inactive and 38.9 µM (active): [5]
inactive: [4] | [10] | [7] | [8]
active: [1] 15.5 µM

Oc1cc(Cl)c(Cl)cc1Cl
inactive: [1] | [3] | [5] | [6]

c1cc(OCC2CO2)ccc1Cc1ccc(OCC2CO2)cc1 (stereo unspecified)
inactive: [1] | [3] | [9] | [5] | [10] | [6]

CCC(C)(C)c1ccc(O)cc1
49.5 µM (active) and inactive: [1]
not listed: [2] | [4]
inactive: all other assays above

C[C@]12CCC(=O)C(O)=C1CC[C@@H]1[C@@H]2CC[C@]2(C)C(=O)CC[C@@H]12
inactive: [1] | [3] | [5] | [6] | [7] | [8]

CCCCCCOC(=O)c1ccccc1C(=O)OCCCCCC
inactive: [2] | [3] | [4] | [5] | [6]

Nc1ccc(-c2ccc(N)c(N)c2)cc1N
not listed: [3] | [4] | [8]
inactive: all other assays above

Nc1ccc(Cl)cc1N
inactive: [1] | [3] | [5] | [6]

CCCCC(CC)COC(=O)Cl (stereo unspecified)
not listed: [2] | [4]
inactive: all other assays above

CN(C)c1ccc(C(=O)c2ccc(N(C)C)cc2)cc1
inactive: [3] | [5] | [10] | [6] | [7]

N#CCCCl
inactive: [1] | [3] | [5] | [6] | [7] | [8]
